Test results reported in PubChem BioAssay AID1159580 (chemical genetic matrix, 2015).
Values joined by “and” are separate entries in the source; they are usually repeats but may differ in a detail not shown here. Identical values can stand only once. Screen size: about 5,500 compounds; about 2,000 (36%) were called active. Another 18% or so got no clear call; they are omitted. The list shows a part of the results. Values without a mark were called inactive. Rule as the data show it: active = normalized growth mostly below about 0.91 (no sharp cut-off); inconclusive = no clear call, values can overlap the other calls; inactive = mostly above about 0.92.

Test: chemical genetic growth profiling, strain panel (AID 1159580);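 also: tested at 20 µM; growth read once vehicle control cultures reached saturation at 30 °C; 1 = growth at the plate median or of vehicle wells; lower values mean less growth of the strain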
Settings: S. cerevisiae deletion strains, growth OD

CC(=O)O[C@]1(C)CC[C@@]23CC1C(C)(C)[C@@H]2CC[C@H]3C
normalized growth (locus YAL013W, strain DEP1, hits give low values): 1 | normalized growth (locus YAL021C, strain ccr4, hits give low values): 0.985 | normalized growth (locus YAL026C, strain drs2, hits give low values): 0.979 | normalized growth (locus YAL030W, strain snc1, hits give low values): 0.98 | normalized growth (locus YBL061C, strain skt5, hits give low values): 0.967 | normalized growth (locus YBR009C, strain hhf1, hits give low values): 0.968 | normalized growth (locus YBR021W, strain FUR4, hits give low values): 0.954 | normalized growth (locus YBR023C, strain chs3, hits give low values): 0.961 | normalized growth (locus YBR171W, strain sec66, hits give low values): 0.969 | normalized growth (locus YBR229C, strain ROT2, hits give low values): 1 | normalized growth (locus YBR231C, strain swc5, hits give low values): 0.998 | normalized growth (locus YBR279W, strain paf1, hits give low values): 0.979 | normalized growth (locus YCL011C, strain gbp2, hits give low values): 0.975 | normalized growth (locus YCL016C, strain dcc1, hits give low values): 0.976 | normalized growth (locus YCL029C, strain bik1, hits give low values): 1.03 | normalized growth (locus YCL061C, strain MRC1, hits give low values): 0.985 | normalized growth (locus YCL069W, strain vba3, hits give low values): 0.976 | normalized growth (locus YCR088W, strain abp1, hits give low values): 0.978 | normalized growth (locus YDL005C, strain med2, hits give low values): 0.967 | normalized growth (locus YDL035C, strain GPR1, hits give low values): 0.964 | normalized growth (locus YDL040C, strain nat1, hits give low values): 0.972 | normalized growth (locus YDL074C, strain BRE1, hits give low values): 0.958 | normalized growth (locus YDL101C, strain DUN1, hits give low values): 0.981 | normalized growth (locus YDL185W, strain tfp1, hits give low values): 1.02 | normalized growth (locus YDL192W, strain arf1, hits give low values): 0.971 | normalized growth (locus YDR001C, strain nth1, hits give low values): 0.977 | normalized growth (locus YDR069C, strain doa4, hits give low values): 0.974 | normalized growth (locus YDR101C, strain arx1, hits give low values): 1.02 | normalized growth (locus YDR137W, strain rgp1, hits give low values): 0.944 | normalized growth (locus YDR159W, strain sac3, hits give low values): 0.986 | normalized growth (locus YDR162C, strain NBP2, hits give low values): 0.905 | normalized growth (locus YDR195W, strain ref2): 0.995 | normalized growth (locus YDR297W, strain sur2, hits give low values): 0.96 | normalized growth (locus YDR318W, strain mcm21, hits give low values): 0.972 | normalized growth (locus YDR334W, strain swr1, hits give low values): 0.974 | normalized growth (locus YDR335W, strain msn5, hits give low values): 0.975 | normalized growth (locus YDR388W, hits give low values): 1.01 | normalized growth (locus YDR392W, strain spt3, hits give low values): 0.964 | normalized growth (locus YDR502C, strain sam2, hits give low values): 0.979 | normalized growth (locus YEL003W, strain gim4, hits give low values): 0.977 | normalized growth (locus YEL037C, strain rad23, hits give low values): 0.975 | normalized growth (locus YEL061C, strain CIN8 (second series), hits give low values): 0.981 | normalized growth (locus YEL061C, strain CIN8, hits give low values): 0.996 | normalized growth (locus YER015W, strain faa2, hits give low values): 0.974 | normalized growth (locus YER016W, strain bim1, hits give low values): 0.966 | normalized growth (locus YER110C, hits give low values): 1.02 | normalized growth (locus YER111C, strain swi4, hits give low values): 0.967 | normalized growth (locus YER155C, strain BEM2 (second series), hits give low values): 0.974 | normalized growth (locus YER155C, strain BEM2, hits give low values): 0.95 | normalized growth (locus YER167W, strain BCK2, hits give low values): 0.982 | normalized growth (locus YFR010W, strain ubp6, hits give low values): 0.994 | normalized growth (locus YGL078C, strain dbp3, hits give low values): 1.01 | normalized growth (locus YGL086W, strain mad1, hits give low values): 1.02 | normalized growth (locus YGL167C, strain pmr1, hits give low values): 0.977 | normalized growth (locus YGL173C, strain kem1, hits give low values): 0.975 | normalized growth (locus YGL227W, strain vid30, hits give low values): 0.969 | normalized growth (locus YGL240W, strain doc1, hits give low values): 1.01 | normalized growth (locus YGL248W, strain PDE1, hits give low values): 0.934 | normalized growth (locus YGL253W, strain hxk2, hits give low values): 0.981 | normalized growth (locus YGR078C, strain PAC10, hits give low values): 0.946 | normalized growth (locus YGR135W, strain pre9, hits give low values): 0.985 | normalized growth (locus YGR252W, strain gcn5, hits give low values): 0.867 | normalized growth (locus YHR013C, strain ard1, hits give low values): 0.959 | normalized growth (locus YHR027C, strain rpn1, hits give low values): 0.986 | normalized growth (locus YHR030C, strain SLT2, hits give low values): 0.964 and 0.917 | normalized growth (locus YHR079C, strain IRE1 (second series), hits give low values): 1.01 | normalized growth (locus YHR079C, strain IRE1, hits give low values): 0.951 | normalized growth (locus YHR094C, strain hxt1, hits give low values): 1.01 | normalized growth (locus YHR129C, strain ARP1, hits give low values): 0.978 | normalized growth (locus YHR142W, strain chs7, hits give low values): 0.967 | normalized growth (locus YHR200W, strain rpn10, hits give low values): 1 | normalized growth (locus YIL066C, strain RNR3, hits give low values): 0.973 | normalized growth (locus YIL073C, strain SPO22, hits give low values): 0.923 | normalized growth (locus YIL125W, strain kgd1, hits give low values): 1.01 | normalized growth (locus YIR030C, strain dcg1, hits give low values): 0.997 | normalized growth (locus YJL092W, strain hpr5, hits give low values): 0.983 | normalized growth (locus YJL095W, strain BCK1 (second series), hits give low values): 0.981 | normalized growth (locus YJL095W, strain BCK1, hits give low values): 0.84 and 0.968 | normalized growth (locus YJL115W, strain asf1, hits give low values): 0.975 | normalized growth (locus YJL129C, strain trk1, hits give low values): 0.981 | normalized growth (locus YJL134W, strain LCB3, hits give low values): 1.01 | normalized growth (locus YJL154C, strain vps35, hits give low values): 0.962 | normalized growth (locus YJL164C, strain tpk1, hits give low values): 0.978 | normalized growth (locus YJL166W, strain qcr8, hits give low values): 0.978 | normalized growth (locus YJL168C, strain set2, hits give low values): 1.01 | normalized growth (locus YJL187C, strain SWE1 (second series), hits give low values): 0.97 | normalized growth (locus YJR043C, strain POL32, hits give low values): 0.995 | normalized growth (locus YJR066W, strain TOR1, hits give low values): 0.958 | normalized growth (locus YJR075W, strain HOC1, hits give low values): 0.956 | normalized growth (locus YKL009W, strain mrt4, hits give low values): 1.08 | normalized growth (locus YKL068W, hits give low values): 0.998 | normalized growth (locus YKL085W, strain MDH1 (second series), hits give low values): 1 | normalized growth (locus YKL085W, strain MDH1, hits give low values): 1 | normalized growth (locus YKL160W, strain elf1, hits give low values): 0.968 | normalized growth (locus YKL190W, strain CNB1, hits give low values): 1 | normalized growth (locus YKR001C, strain vps1, hits give low values): 0.98 | normalized growth (locus YKR026C, strain gcn3, hits give low values): 0.974 | normalized growth (locus YKR091W, strain srl3, hits give low values): 0.974 | normalized growth (locus YLL001W, strain dnm1, hits give low values): 0.978 | normalized growth (locus YLL026W, hits give low values): 0.971 | normalized growth (locus YLL041C, strain sdh2, hits give low values): 0.973 | normalized growth (locus YLR027C, strain aat2, hits give low values): 0.964 | normalized growth (locus YLR039C, strain RIC1, hits give low values): 0.853 | normalized growth (locus YLR058C, strain SHM2, hits give low values): 0.974 | normalized growth (locus YLR102C, strain apc9, hits give low values): 1.01 | normalized growth (locus YLR113W, strain HOG1, hits give low values): 0.911 | normalized growth (locus YLR221C, strain rsa3, hits give low values): 0.977 | normalized growth (locus YLR258W, strain gsy2, hits give low values): 0.957 | normalized growth (locus YLR262C, strain YPT6 (second series), hits give low values): 0.987 | normalized growth (locus YLR262C, strain YPT6, hits give low values): 0.848 | normalized growth (locus YLR268W, strain sec22, hits give low values): 1.03 | normalized growth (locus YLR320W, strain mms22, hits give low values): 0.981 | normalized growth (locus YLR330W, strain CHS5, hits give low values): 1 | normalized growth (locus YLR342W, strain FKS1 (second series), hits give low values): 1 | normalized growth (locus YLR342W, strain FKS1, hits give low values): 0.995 | normalized growth (locus YLR357W, strain rsc2, hits give low values): 0.989 | normalized growth (locus YLR370C, strain arc18, hits give low values): 0.976 | normalized growth (locus YLR371W, strain rom2, hits give low values): 1.01 | normalized growth (locus YLR384C, strain iki3, hits give low values): 0.977 | normalized growth (locus YLR418C, strain cdc73, hits give low values): 0.864 | normalized growth (locus YML016C, strain PPZ1, hits give low values): 1 | normalized growth (locus YML032C, strain rad52, hits give low values): 0.965 | normalized growth (locus YML120C, strain ndi1, hits give low values): 0.976 | normalized growth (locus YML124C, strain tub3, hits give low values): 0.999 | normalized growth (locus YMR058W, strain fet3, hits give low values): 0.968 | normalized growth (locus YMR078C, strain ctf18, hits give low values): 1.01 | normalized growth (locus YMR125W, strain sto1, hits give low values): 0.966 | normalized growth (locus YMR129W, hits give low values): 0.973 | normalized growth (locus YMR205C, strain PFK2, hits give low values): 0.933 | normalized growth (locus YMR223W, strain ubp8, hits give low values): 0.959 | normalized growth (locus YMR231W, strain pep5, hits give low values): 0.976 | normalized growth (locus YMR263W, strain SAP30, hits give low values): 0.983 | normalized growth (locus YMR307W, strain GAS1, hits give low values): 0.74 | normalized growth (locus YNL067W, strain RPL9B, hits give low values): 0.969 | normalized growth (locus YNL071W, strain lat1, hits give low values): 0.982 | normalized growth (locus YNL183C, strain NPR1, hits give low values): 0.961 | normalized growth (locus YNL209W, strain ssb2, hits give low values): 0.983 | normalized growth (locus YNL233W, strain BNI4, hits give low values): 0.933 | normalized growth (locus YNL248C, strain rpa49, hits give low values): 0.978 | normalized growth (locus YNL250W, strain rad50, hits give low values): 1.01 | normalized growth (locus YNL271C, strain bni1, hits give low values): 1.01 | normalized growth (locus YNL298W, strain CLA4, hits give low values): 1.03 | normalized growth (locus YNL307C, strain MCK1, hits give low values): 1.01 | normalized growth (locus YNL322C, strain KRE1 (second series), hits give low values): 0.952 | normalized growth (locus YNR049C, strain mso1, hits give low values): 0.995 | normalized growth (locus YNR052C, strain pop2, hits give low values): 0.986 | normalized growth (locus YOL012C, strain htz1): 0.829 | normalized growth (locus YOL147C, strain pex11, hits give low values): 1 | normalized growth (locus YOR001W, strain rrp6, hits give low values): 0.996 | normalized growth (locus YOR061W, strain CKA2, hits give low values): 1 | normalized growth (locus YOR069W, strain VPS5, hits give low values): 1 | normalized growth (locus YOR070C, strain gyp1, hits give low values): 0.993 | normalized growth (locus YOR080W, strain dia2, hits give low values): 0.967 | normalized growth (locus YOR083W, strain WHI5, hits give low values): 0.979 | normalized growth (locus YOR106W, strain vam3, hits give low values): 0.979 | normalized growth (locus YOR136W, strain idh2, hits give low values): 1.02 | normalized growth (locus YOR144C, strain elg1, hits give low values): 1.01 | normalized growth (locus YOR184W, strain ser1, hits give low values): 0.846 (active) | normalized growth (locus YOR231W, strain MKK1, hits give low values): 0.958 | normalized growth (locus YOR265W, strain rbl2, hits give low values): 0.999 | normalized growth (locus YOR270C, strain vph1, hits give low values): 0.897 | normalized growth (locus YOR290C, strain snf2, hits give low values): 0.947 | normalized growth (locus YOR316C, strain cot1, hits give low values): 1 | normalized growth (locus YPL051W, strain arl3, hits give low values): 0.976 | normalized growth (locus YPL055C, strain LGE1, hits give low values): 0.937 | normalized growth (locus YPL078C, strain atp4, hits give low values): 0.999 | normalized growth (locus YPL106C, strain sse1, hits give low values): 0.969 | normalized growth (locus YPL240C, strain hsp82, hits give low values): 0.982 | normalized growth (locus YPL256C, strain CLN2, hits give low values): 0.991 | normalized growth (locus YPR119W, strain clb2, hits give low values): 1.01 | normalized growth (locus YPR141C, strain kar3, hits give low values): 1 | normalized growth (locus YPR163C, strain tif3, hits give low values): 1.02 | normalized growth (locus YPR167C, strain met16, hits give low values): 0.98 | normalized growth (strain wtn01, hits give low values): 1.04
